From PubChem BioAssay
An excerpt weighted towards active compounds, which were near 2.3% of everything screened.
Nrf2 ARE act: activates Nrf2 signaling. Potency, µM (highest dose often 46.1 µM), actives largely listed as activators. 410,000 compounds, 0.31% hits. AREc32 ARE-luciferase reporter (MCF7-derived line), luminescence, 24 h. AID 624171; note: nearly all actives have a fitted effect of over 65% in size
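ARE activation measured as luciferase luminescence (Steady-Glo, 30 min RT) in AREc32_Fluc cells after 24 hr compound exposure at 37 deg C, 5% CO2; cells seeded overnight at 1000/well in OPTI-MEM, 5% FBS.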
A549 viability: A549 cytotoxicity, counter-screen for Nrf2 inhibitors | 390,000 compounds, 0.16% hits | A549 ARE-Fluc cells, CellTiter-Fluor viability, 18-24 h | Potency, µM (series often up to 46 µM), actives largely listed as inhibitors
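A549 ARE_Fluc cells in 5% FBS OPTI-MEM were exposed to compounds in concentration-response for 18-24 h at 37 deg C. Viability was read by CellTiter-Fluor fluorescence (Ex 405/Em 525) after 30 min, before the luciferase read.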
IL-2 act: IL-2 activation; IL-2 activation reporter assay, cell-based qHTS; stimulated with anti-CD3/CD4/CD28 beads; in transgenic mouse T cells; activation, % (series mostly up to about 46 µM); 360,000 compounds, 0.065% hits; AID 652025; in the data active = activation above about 50%; inconclusive = mostly about 30% to 49%
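Unstimulated transgenic mouse T cells preincubated 60 min with compound, then stimulated with anti-CD3/anti-CD4-coated beads plus anti-CD28 for 18 h at 37 degrees C. IL-2 response read as EGFP and DsRed fluorescence by plate cytometry.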
Nrf2 block: blocks Nrf2 signaling | 360,000 compounds, 2.1% hits | A549 ARE-Fluc reporter, luciferase luminescence, 18-24 h | Potency, µM (highest dose often 46 µM), usual class: inhibitors; note: nearly all actives have a fitted effect of over 60% in size
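A549 ARE_Fluc cells (5000/well, 5% FBS OPTI-MEM) pre-incubated 2 h, then treated with compounds 18-24 h at 37C/5% CO2 in concentration-response. CellTiter-Fluor viability read first; BugLite luciferase luminescence after 15 min at room temperature gives Nrf2 activity.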
Each line names hits and unclear results; the compound was inactive in the other large screens. Unless noted, calls come from the whole dose curve; as a rule, active = well fitted curve in the direction sought with a large enough effect; inconclusive = small, poorly fitted or top-dose-only effect, or another doubt; inactive = no such curve, though single readings can be large; an effect the other way counts as inactive or inconclusive.

Cc1nn2c3ccccc3nc2c2ccccc12	Nrf2 ARE act 7.94µM
COc1ccc(CCNC(=O)COc2ccc(N(C)S(=O)(=O)c3ccc(C)cc3)cc2)cc1OC	Nrf2 block 25.9µM
CCC(/C=C1\Sc2ccc(OC)cc2N1CC)=C\c1sc2ccc(OC)cc2[n+]1CCCS(=O)(=O)[O-]	A549 viability inconclusive, Nrf2 block 10µM
O=C(Nc1ccc2oc(-c3ccncc3)nc2c1)c1ccc(F)cc1	Nrf2 block inconclusive
COc1ccccc1OCc1cc(C(=O)N2CCN(C)C(c3ccccc3)C2)no1 (configuration not stated)	Nrf2 block inconclusive
COc1cccc(-c2nnc(NC(=O)c3ccc(S(=O)(=O)N4CCOCC4)cc3)o2)c1	Nrf2 block 12µM
COc1ccc(CSc2nc3ccncc3n2Cc2nc(-c3ccc(OC)c(OC)c3)oc2C)cc1	A549 viability inconclusive (no result: IL-2 act)
Cc1nc2nc(SCC(=O)NC(C)c3ccccc3)nn2c(C)c1Cc1c(F)cccc1Cl (configuration not stated)	none (no result: IL-2 act)
CC(=O)[C@]1(O)Cc2c(O)c3c(c(O)c2[C@@H](O[C@H]2C[C@H](N)[C@H](O)[C@H](C)O2)C1)C(=O)c1ccccc1C3=O	A549 viability inconclusive, Nrf2 block inconclusive
Cc1ccc(-n2c(Cc3ccccc3)n[nH]c2=S)c(C)c1	Nrf2 block 13µM
COc1ccc(OC)c(NC(=O)c2ccc(CSc3nnc(C)s3)cc2)c1	Nrf2 block 26µM
O=C(C1CCC(CNc2nc(=S)[nH]c3ccccc23)CC1)N1CCN(c2ccccn2)CC1 (configuration not stated)	A549 viability inconclusive, Nrf2 block 16.4µM
Cc1ccc(NS(=O)(=O)c2csc(C(N)=O)c2)cc1C	Nrf2 block 16µM
Cc1cccc(N(CC(=O)N(C)Cc2ccccc2)S(=O)(=O)c2ccccc2)c1C	none (no result: IL-2 act)
CCOc1ccc(OCC)c(NC(=O)c2nnn(Cc3cc(Br)ccc3OC)c2N)c1	none (no result: IL-2 act)
O=C(Nc1nncs1)c1cccc(S(=O)(=O)N2CCc3ccccc32)c1	Nrf2 block inconclusive
CCc1ccc(/C=C2\SC(=S)N(CCC(=O)Nc3cc(C)on3)C2=O)cc1	Nrf2 block 6.51µM
CCOC(=O)c1ccc(NC(=O)Cn2ncc(Cl)c(Cl)c2=O)cc1	Nrf2 ARE act inconclusive, Nrf2 block inconclusive
O=[N+]([O-])c1ccc(CN2CCCCCC2)cc1	none
Cc1cc(C(=O)N2CCN(c3ccc(F)cc3)CC2)c2c(C)nn(-c3cccc(Cl)c3C)c2n1	Nrf2 block inconclusive (no result: IL-2 act)
C=Cc1cc(F)c(S(=O)(=O)N2CCN(S(=O)(=O)c3ccc4c(c3)OCCO4)CC2)cc1F	none (no result: Nrf2 ARE act, IL-2 act)
CC(=O)c1ccc(-c2ccc(-c3cc(=O)oc4c(C(C)C)ccc(C)c34)cc2)cc1	Nrf2 block 23µM
CC(=O)Nc1c(C(=O)Nc2ccccc2F)oc2ccccc12	none (no result: IL-2 act)
CC(C)(C)c1ccc(OCCNC(=S)Nc2ccccc2)cc1	A549 viability inconclusive, Nrf2 block 16µM
Cc1csc2c(N3CCN(C(=O)Nc4ccc(OC(F)(F)F)cc4)CC3)ncnc12	Nrf2 block 20.6µM
CC/C(=N/Nc1ccc(Cl)cc1)c1cnnc(SC)n1	none
COc1ccc(N2CCN(S(=O)(=O)c3ccc(CC(C)C)cc3)CC2)cc1	none (no result: IL-2 act)
Cc1nc(SCC(=O)c2cc3ccccc3oc2=O)c(C#N)c(-c2ccccc2)c1C(=O)Nc1ccccc1	Nrf2 block 23µM
CC1CC(C)(C)CC2(C1)NC(=O)N(CC(=O)N1CCN(Cc3ccc(C#N)cc3)CC1)C2=O (configuration not stated)	Nrf2 block 1.8µM
c1ccc(CCNc2ncnc3sccc23)nc1	A549 viability inconclusive, Nrf2 block 8.2µM
Cc1noc(C)c1COc1cccc(C(=O)Nc2ccc(Br)cc2F)c1	A549 viability inconclusive, Nrf2 block 23µM
CN(c1ccc(C(=O)N2CCCCCC2)cc1)S(=O)(=O)c1ccc(Cl)cc1	Nrf2 block 23µM
COc1cc(OC)c(NC(=O)C2=C(C)C(=O)OC23CCCCCC3)cc1Cl	Nrf2 block inconclusive (no result: IL-2 act)
O=C(Nc1cccc(F)c1)C1CCN(c2nc3ccccc3[nH]2)CC1	none (no result: IL-2 act, Nrf2 block)
